PP5 primary = PP5 phosphatase inhibitors, primary screen, biochemical, fluorescence; Serine/threonine-protein phosphatase 5 (Homo sapiens), P53041; purified PP5c, OMFP substrate fluorescence; inhibition, % at 6.7 µM; actives 0.18% (n = 320,000); AID 1987, 2009;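 active = inhibition above the campaign's mean inhibition across all tested compounds plus 3 SD, cut at about 9.5% in these data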
ATG4B inhibitor = ATG4B protease inhibitors, primary screen, biochemical, fluorescence, uHTS; Cysteine protease ATG4B (Homo sapiens), Q9Y4P1; ATG4B cleavage of LC3-PLA2, NBD-HPC fluorescence, 1 h; inhibition, % at 8.33 µM; actives 0.51% (n = 340,000); in the data active = inhibition above about 40%
Target sequence (Q9Y4P1 whole entry, looked up): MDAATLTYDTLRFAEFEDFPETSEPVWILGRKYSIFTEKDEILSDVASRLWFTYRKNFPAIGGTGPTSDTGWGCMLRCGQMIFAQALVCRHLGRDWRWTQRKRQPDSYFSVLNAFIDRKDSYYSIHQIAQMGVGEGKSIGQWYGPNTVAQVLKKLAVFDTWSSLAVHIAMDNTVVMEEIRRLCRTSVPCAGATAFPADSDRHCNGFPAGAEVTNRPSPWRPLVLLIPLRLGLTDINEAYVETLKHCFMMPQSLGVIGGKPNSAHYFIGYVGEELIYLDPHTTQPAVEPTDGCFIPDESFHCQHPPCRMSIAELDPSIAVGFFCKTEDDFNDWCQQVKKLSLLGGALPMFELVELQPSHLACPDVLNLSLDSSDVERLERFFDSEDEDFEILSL
H9c2 protect = cardioprotection against H2O2-induced cell death, primary screen, uHTS, H9c2 cells, ATPLite luminescence; AID 588492, 2011; protection from H2O2 cell death, % at 20 µM; actives 0.63% (n = 360,000); H9c2 cardiomyocytes, H2O2 injury protection, 2 h;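 active = compounds giving at least 50% protection of heart cells from peroxide-induced death in the single-dose screen, raw or plate-pattern-corrected value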
PP1 inh = PP1-alpha phosphatase inhibitors, primary screen, counter-screen for PP5 inhibitor project, biochemical, fluorescence, OMFP substrate, single point. actives 0.9% (n = 320,000). purified PP1alpha. AID 2235, 2010. inhibition, % at 6.7 µM;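 active = inhibition above the mean inhibition of all tested compounds plus 3 SD, computed separately for each screening campaign, cut at about 15% in these data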
PP1 inh confirm = PP1 phosphatase inhibitors, confirmation, biochemical, fluorescence, OMFP substrate, triplicate; shares compounds with PP1 inh; purified PP1alpha; inhibition, % at 6.7 µM; actives 52% (n = 1,900); AID 2358, 2010;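 active = mean PP1 inhibition above a set limit taken from the earlier primary screen, cut at about 15% in these data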
PP5 inh counter = PP5 phosphatase inhibition by PP1 hits, confirmation, counter-screen for PP1 inhibitor project, biochemical, fluorescence, triplicate; shares compounds with PP1 inh; AID 2360, 2010; purified PP5c, OMFP fluorescence; actives 4% (n = 1,900); inhibition, % at 6.7 µM;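 active = mean PP5 inhibition over triplicate wells above about 9.5% taken from the earlier PP1 screen, limit read from the data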
ATG4B conf = ATG4B protease inhibitors, retest, confirmation, biochemical, fluorescence, single concentration; shares compounds with ATG4B inhibitor; ATG4B protease fluorescent substrate cleavage assay; inhibition, % at 8.33 µM; actives 92% (n = 320); AID 504757, 2011; in the data active = inhibition above about 39%
PLA2 ctr = PLA2 enzyme inhibition, counter-screen for ATG4B inhibitor project, biochemical, single concentration, uHTS hits; actives 66% (n = 1,600); purified PLA2, NBD-C6-HPC fluorescence, 45 min; inhibition, % at 8.33 µM; shares compounds with ATG4B inhibitor; in the data active = inhibition above about 50%
Target sequence (P04054 whole entry, looked up): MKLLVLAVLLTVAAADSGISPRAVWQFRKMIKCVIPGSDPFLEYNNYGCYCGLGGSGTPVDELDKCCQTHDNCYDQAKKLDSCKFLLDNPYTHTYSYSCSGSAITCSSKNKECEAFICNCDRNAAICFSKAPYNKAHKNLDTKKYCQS
Large screens that a line does not name were inactive (follow-up assays come after a bar, where shown). Sampled rows, rich in hits. Any-hit rate of the full collection: about 1.9%.

Cc1nn(-c2ccccc2)c(Cl)c1/C=N/Nc1ccc(S(=O)(=O)Nc2ccccc2C(=O)O)cc1[N+](=O)[O-]	ATG4B inhibitor 67, PP1 inh 20 | PP1 inh confirm inactive | PP5 inh counter inactive | PLA2 ctr inactive
CCCCCCC(NC(=O)Cc1ccc2ccccc2c1)C(=O)O (centres undefined)	none (no result: PP5 primary, PP1 inh)
CC1(C)Cc2c(sc3c2c(=N)n(Cc2ccco2)c(=O)n3CC(=O)Nc2cccc(Cl)c2)CO1	ATG4B inhibitor 53, PP1 inh 20 | PP1 inh confirm inactive | PP5 inh counter inactive | PLA2 ctr 60
COc1cccc(/C=N/NC(=O)c2[nH]c(C)c(C(=O)N/N=C/c3cccc(OC)c3O)c2C)c1O	ATG4B inhibitor 62, PP1 inh 25 | PP1 inh confirm 28 | PP5 inh counter inactive | ATG4B conf inactive | PLA2 ctr inactive
NC(N)=N/N=C/c1ccc(OCc2ccccc2)cc1	none
Oc1ccc(/C=N/Nc2ccnc3cc(Cl)ccc23)c(O)c1	none
CN1CCc2nc3sc(C(=O)C45CC6CC(CC(C6)C4)C5)c(N)c3cc2C1	ATG4B inhibitor 45, PP1 inh 29 | PP1 inh confirm inactive | PP5 inh counter inactive | PLA2 ctr inactive
COc1ccc(-c2csc(Nc3ccc(S(=O)(=O)Nc4cc(OC)nc(OC)n4)cc3)n2)cc1	none
Cc1cccc2c1N(CCOc1ccc(C(C)(C)C)cc1)C(=O)C2=O	ATG4B inhibitor 57, PP1 inh 23 | PP1 inh confirm inactive | PP5 inh counter inactive | ATG4B conf 52 | PLA2 ctr inactive
CC(=O)N1CCN(CC(O)COc2ccc(S(=O)(=O)N3CCOCC3)cc2)CC1 (centres undefined)	none
CC1=NN(c2ccccc2)C(=O)/C1=C/c1c(O)n(-c2ccc(F)c(Cl)c2)[nH]c1=O	PP5 primary 10, ATG4B inhibitor 55, PP1 inh 18 (no result: H9c2 protect) | PP1 inh confirm inactive | PP5 inh counter inactive | PLA2 ctr 64
COc1ccc(/C=N/Nc2cc(C)nc(NS(=O)(=O)c3ccc(C)cc3)n2)cc1	none
CC(C)NC(=O)NC(=O)CSc1nnc(COc2ccccc2F)n1C(C)C1CC2CCC1C2 (centres undefined)	PP5 primary 10, ATG4B inhibitor 42, PP1 inh 21 | PP1 inh confirm inactive | PP5 inh counter inactive | PLA2 ctr inactive
C#CCOCCOCCOCCNc1nc(N2CCN(C(=O)CCCCCCCCCCNC(=O)[C@H](CCCCN)n3cc(CCO)nn3)CC2)nc(N2CCN(C(=O)CCCCCCCCCCNC(=O)[C@H](CCCCN)n3cc(C[C@@H](C)CC)nn3)CC2)n1	ATG4B inhibitor 75, PP1 inh 41 (no result: H9c2 protect) | PP1 inh confirm inactive | PP5 inh counter inactive | ATG4B conf inactive | PLA2 ctr inactive
CC(C)(O)c1ccccc1CC[C@@H](SCC1(CC(=O)O)CC1)c1cccc(/C=C/c2ccc3ccc(Cl)cc3n2)c1	ATG4B inhibitor 92, PP1 inh 35 | PP1 inh confirm 43 | PP5 inh counter inactive | PLA2 ctr 92
O=c1/c(=C\c2cc([N+](=O)[O-])cc([N+](=O)[O-])c2O)sc2nc3ccccc3n12	ATG4B inhibitor 59, PP1 inh 18 | PP1 inh confirm 26 | PP5 inh counter inactive | PLA2 ctr 69
Cc1ccc(C)c(NS(=O)(=O)c2ccccc2C)c1	none (no result: PP5 primary, PP1 inh)
O=C(O)C1Nc2c(Cl)cc(Cl)cc2C2C=CCC12 (centres undefined)	ATG4B inhibitor 65, PP1 inh 24 | PP1 inh confirm inactive | PP5 inh counter inactive | ATG4B conf inactive | PLA2 ctr inactive
CCn1nc([N+](=O)[O-])c(C(C#N)c2nc3cc(C(F)(F)F)ccc3s2)c(Cl)c1=O (centres undefined)	ATG4B inhibitor 99, PP1 inh 22 | PP1 inh confirm 22 | PP5 inh counter inactive | PLA2 ctr 101
Cc1ccc(NC(=O)/C(=C\c2ccc([N+](=O)[O-])cc2)NC(=O)c2ccccc2)cc1	none
O=C(Nc1ccccc1N1CCCC1)c1cccc(-c2cc3ccccc3oc2=O)c1	ATG4B inhibitor 57, PP1 inh 18 | PP1 inh confirm 19 | PP5 inh counter inactive | PLA2 ctr 67
Cc1cnc(C(=O)OC(C)C(=O)NCc2ccccc2)cn1 (centres undefined)	none
Cc1c(NC(=O)C(C)Oc2cccc(F)c2)c(=O)n(-c2ccccc2)n1C (centres undefined)	none (no result: PP5 primary, PP1 inh)
CC1=NN(c2ccccc2)C(=O)/C1=C\c1c(C)[nH]n(-c2ccccc2)c1=O	none
O=C(Nc1cccc(C(F)(F)F)c1)c1ccc2nc(-c3ccco3)c(-c3ccco3)nc2c1	ATG4B inhibitor 47, PP1 inh 32 | PP1 inh confirm inactive | PP5 inh counter inactive | PLA2 ctr inactive
CCN1CCN(Cc2ccc(NC(=O)c3cc(NC(=O)c4nccnc4N)cc(OC)c3)cc2C(F)(F)F)CC1	none
O=C(O)C1Nc2ccc(Br)cc2C2C=CCC12 (centres undefined)	ATG4B inhibitor 64, PP1 inh 38 | PP1 inh confirm inactive | PP5 inh counter inactive | ATG4B conf inactive | PLA2 ctr inactive
C[C@H](CO)N1C[C@H](C)[C@H](CN(C)S(=O)(=O)c2ccc(Cl)cc2)OCc2cnnn2CCCC1=O	none (no result: PP5 primary, ATG4B inhibitor, PP1 inh)
Cc1nc(SC(C(N)=O)c2ccccc2)c(C#N)c(C)c1C (centres undefined)	none
Cc1ccc(/C=N/Nc2ccnc3cc(Cl)ccc23)c(C)c1	ATG4B inhibitor 46, PP1 inh 33 | PP1 inh confirm inactive | PP5 inh counter inactive | PLA2 ctr inactive
O=C(N/N=C/c1ccc(-c2ccc(S(=O)(=O)Nc3ncccn3)cc2)o1)c1cc2ccccc2cc1O	ATG4B inhibitor 75, PP1 inh 21 | PP1 inh confirm 16 | PP5 inh counter inactive | ATG4B conf inactive | PLA2 ctr inactive
CC(OC(=O)CCOc1ccccc1)C(=O)Nc1ccc(Cl)cn1 (centres undefined)	none

From PubChem BioAssay
